Data on 34 compounds can be found in PubChem BioAssay.

Entries with a potency or affinity are not part of this list. Results filed as inconclusive are left out. Calls of active or inactive are those of the source.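 How the source made its calls: active means falling signal with fitted half-maximal potency no higher than twice the top valid tested dose; inconclusive means poor fit quality, or flat fit spanning -70% to -30%; inactive means potency over limit, rising signal, or flat fit inside 30%.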

The assay in a line: Cryptococcus neoformans growth inhibition, dose response, Alamar Blue, cherry-picks (AID 686998). The following applies: 24 h; series mostly up to 35 µM. (In general: Alamar Blue is a resazurin reagent that responds to reducing activity.)
In the case of `C[C@@H](NC(=O)C[C@H]1CC[C@@H](NC(=O)Cc2ccccn2)[C@@H](CO)O1)c1ccccc1`, the outcome was inactive.

As for `CC(=O)N1CCN(c2ccc(NC(=S)NC(=O)c3ccc(C)c([N+](=O)[O-])c3)cc2)CC1`, the result was inactive.

`CO[C@H](CN(C)Cc1ccc2c(c1)OCO2)[C@@H](C)CN(C(=O)c1ccccc1)[C@@H](C)CO`: the call was inactive.

Consider `CN1C(=O)c2cc(NC(=O)NC3CCCC3)ccc2OC[C@H]2O[C@@H](CC(=O)NCC3CC3)CC[C@@H]21`, for which the result was inactive.

Consider `COc1cccc(S(=O)(=O)Nc2ccc3c(c2)[C@@H]2C[C@@H](CC(=O)NCc4cccc(F)c4)O[C@H](CO)[C@@H]2O3)c1`, for which the compound was called inactive.

Consider `COc1ccccc1NC(=O)N[C@@H]1CC[C@H](CCn2cc(-c3ccccc3OC)nn2)O[C@H]1CO`, for which the compound was classed as inactive.

Consider `O=C(NC1CCCC1)N1CCCCN2[C@H](CO)[C@@H](c3ccc(-c4cncnc4)cc3)[C@H]2C1`, for which the outcome was inactive.

With `C[C@H](O)C#Cc1cnc2c(c1)C(=O)N([C@@H](C)CO)C[C@@H](C)[C@@H](CN(C)C(=O)Cc1ccncc1)O2`, the call was inactive.

For `COc1cccc(S(=O)(=O)N(C)C[C@@H]2Oc3ncc(-c4cccc(F)c4)cc3C(=O)N([C@H](C)CO)C[C@@H]2C)c1`, the result was inactive.

For `Cc1nnc(NC(=O)CSc2ncnc3c2cnn3-c2ccccc2C)s1`, the call was inactive.

As for `CC(C)NC(=O)Nc1ccc2c(c1)CC(=O)N([C@H](C)CO)C[C@@H](C)[C@H](CN(C)Cc1ccc3c(c1)OCO3)O2`, the compound was classed as inactive.

As to `CC(C)NC(=O)NCC[C@@H]1CC[C@@H](NC(=O)CN(C)C)[C@@H](CO)O1`, the outcome was inactive.

For `Cc1cc(C)c(N2CCCC2C(=O)Nc2cccc(C(F)(F)F)c2)c(C)c1` (centres undefined), the compound was called inactive.

For `CO[C@H]1CN(C)C(=O)c2cc(NS(=O)(=O)c3ccc(C)cc3)ccc2OC[C@@H](C)N(C(=O)NC(C)C)C[C@@H]1C`, the compound was called inactive.

On to `COc1ccccc1NC(=O)N[C@H]1CC[C@@H](CCn2cc(-c3ccccc3OC)nn2)O[C@@H]1CO`, for which the compound was called inactive.

`C[C@@H]1CN([C@@H](C)CO)C(=O)c2cccc(NS(=O)(=O)c3ccc(F)cc3)c2O[C@H]1CN(C)S(=O)(=O)c1ccc(Cl)cc1`: the result was inactive.

With `C[C@H]1CCCCO[C@H](CN(C)C(=O)c2ccncc2)[C@@H](C)CN([C@@H](C)CO)C(=O)c2cc(NC(=O)Cc3ccccc3)ccc2O1`, the outcome was inactive.

In the case of `CC(=O)NC[C@H]1[C@@H](c2ccc(C3=CCCC3)cc2)[C@@H](CO)N1C(=O)NC(C)C`, the result was inactive.

For the compound `CCC(C)(C(=O)Nc1cccc(C)c1)N1CCC1=O` (centres undefined), the compound was called inactive.

For the compound `C[C@@H]1CCCCO[C@H](CN(C)C(=O)Nc2ccc(F)cc2)[C@H](C)CN([C@@H](C)CO)C(=O)c2cc(NS(=O)(=O)c3ccc(Cl)cc3)ccc2O1`, the compound was classed as inactive.

In the case of `O=C(C[C@@H]1CC[C@H](NC(=O)Cc2ccccn2)[C@H](CO)O1)NCCc1ccccc1`, the outcome was inactive.

Turning to `O=C(Nc1cccc(F)c1)N[C@H]1CC[C@@H](CCNS(=O)(=O)c2cccc(Cl)c2)O[C@@H]1CO`, the compound was called inactive.

For `CCNC(=O)Nc1ccc2c(c1)C(=O)N(C)[C@H]1CC[C@H](CC(=O)N[C@@H](C)c3ccccc3)O[C@H]1CO2`, the call was inactive.

For the compound `Cc1cccc(C)c1NC(=O)CN1CCCC1`, the outcome was inactive.

In the case of `CN1CCN(C(=O)CN(c2ccc(I)cc2)S(=O)(=O)c2ccccc2)CC1`, the call was inactive.

In the case of `C[C@@H]1CN([C@@H](C)CO)S(=O)(=O)c2ccc(C#Cc3ccc(F)cc3)cc2O[C@H]1CN(C)C(=O)NC1CCCC1`, the result was inactive.

With `CC(=O)NNC(=O)CSc1nnc(-c2ccccc2)c(-c2ccccc2)n1`, the outcome was inactive.

For `CC(C)(C)C(=O)N1CCCC1C(=O)Nc1ccccc1` (centres undefined), the call was inactive.

Turning to `O=C(C[C@@H]1C[C@@H]2c3cc(NC(=O)Nc4ccc(F)cc4)ccc3O[C@@H]2[C@@H](CO)O1)NCC1CC1`, the compound was classed as inactive.

For `C[C@H](CO)N1C[C@H](C)[C@H](CN(C)S(=O)(=O)c2ccc(F)cc2)Oc2ccc(NS(=O)(=O)c3ccc(Cl)cc3)cc2C1=O`, the compound was classed as inactive.

As to `COCCNC(=O)C[C@@H]1CC[C@H]2[C@@H](COC[C@H](O)CN2Cc2cccc(-c3ccncc3)c2)O1`, the call was inactive.

As to `CC(C)NC(=O)Nc1cccc2c1O[C@H](CN(C)C)[C@H](C)CN([C@H](C)CO)C2=O`, the result was inactive.

With `COc1cccc(S(=O)(=O)N(C)C[C@H]2OCc3cnnn3CCCC(=O)N([C@H](C)CO)C[C@H]2C)c1`, the compound was classed as inactive.

On to `C[C@@H]1CN([C@@H](C)CO)C(=O)c2cccc(N(C)C)c2O[C@H]1CN(C)C(=O)Nc1ccc(C(F)(F)F)cc1`, for which the compound was called inactive.
